# Laboratory results reported in PubChem BioAssay AID1851 (National Center for Advancing Translational Sciences (NCATS), 2009).
# About 5,800 (36%) of roughly 16,000 compounds were called active. Not shown: some 23% with an inconclusive outcome. Calls come from the whole dose curve; as a rule, active = well fitted curve in the direction sought with a large enough effect; inconclusive = small, poorly fitted or top-dose-only effect, or effect the other way; inactive = no such curve, though single readings can be large or run the other way. The list shows a part of the results.
# Biological target: Cytochrome P450 2C19 (Homo sapiens) (UniProt P33261)
# Assay: Cytochrome panel assay with activity outcomes
# Conditions: recombinant CYP, pro-luciferin dealkylation, luminescence, p450-cyp2c19; series mostly up to 57.1 µM; activity, negative = inhibition: at the top concentration
# % is set by controls: 0 for no effect and ±100 for the full control effect.
# Chain of Cytochrome P450 2C19 (Homo sapiens) (P33261 whole entry, looked up): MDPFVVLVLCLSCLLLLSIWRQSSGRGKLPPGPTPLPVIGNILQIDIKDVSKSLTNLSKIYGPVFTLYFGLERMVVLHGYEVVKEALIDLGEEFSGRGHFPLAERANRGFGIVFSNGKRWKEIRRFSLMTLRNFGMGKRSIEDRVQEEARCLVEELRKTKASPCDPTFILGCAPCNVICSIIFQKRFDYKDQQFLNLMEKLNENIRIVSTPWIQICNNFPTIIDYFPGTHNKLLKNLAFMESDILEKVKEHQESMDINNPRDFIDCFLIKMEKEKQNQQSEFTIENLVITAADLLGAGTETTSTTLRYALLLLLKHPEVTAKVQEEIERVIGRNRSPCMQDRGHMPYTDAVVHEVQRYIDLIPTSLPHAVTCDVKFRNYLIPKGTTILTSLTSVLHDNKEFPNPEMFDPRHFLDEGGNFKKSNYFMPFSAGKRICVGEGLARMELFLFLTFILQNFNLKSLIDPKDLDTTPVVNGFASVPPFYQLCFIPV
Structure (SMILES),AC50,"activity, negative = inhibition"
Cc1cccc(Oc2coc3cc(OC(=O)c4cccs4)ccc3c2=O)c1,3.98 µM (active),–
Nc1nc(Cl)cc(N2CCC(c3cc(-c4ccc(Cl)cc4Cl)n[nH]3)CC2)n1,3.98 µM (active),–
NC(N)=N[C@H](CCC(=O)O)C(=O)O,–,28.8% (inactive)
COC(=O)c1[nH]c2cc(OC)ccc2c1NC(=O)c1nonc1C,–,-15% (inactive)
CC(C)CN1CC[C@@]2(CCCN(S(=O)(=O)c3ccccc3)C2)C1,–,-20.8% (inactive)
OC[C@@H](O)CNc1ncnc2ccccc12,–,1.02% [at 11.4 µM] (inactive)
COc1ccc(OC)c(C2C(C(=O)Nc3nc4ccccc4s3)=C(C)NC3=C2C(=O)CCC3)c1 (stereo not drawn),0.891 µM (active),–
CCn1c2ccccc2c2nnc(NCCCO)nc21,–,5.92% [at 11.4 µM] (inactive)
C/C(=N/S(=O)(=O)c1ccc(Cl)c(Cl)c1)OCC(C)(C)C,–,58.8% [at 11.4 µM] (inactive)
Cc1c(C(=O)NN2CCOCC2)nn(-c2ccc(Cl)cc2Cl)c1-c1ccc(I)cc1,7.94 µM (active),–
O=C(O)c1cc2c(o1)CCC/C2=N\O,–,-25.5% (inactive)
COc1ccc2[nH]cc(CCNc3ncncc3-c3ccccc3C(F)(F)F)c2c1,0.251 µM (active),–
C[C@]12CC[C@H]3c4ccc(O)cc4CC[C@@H]3[C@H]1C/C(=N/O)[C@H]2O,–,27.1% [at 11.4 µM] (inactive)
Cc1cccc(NC(=S)NNC(=O)c2csc3c2CCCC3)c1,10 µM (active),–
CC(=O)C1=C(NC(=O)c2ccc(F)cc2)CC2C1C2(C)C (stereo not drawn),3.16 µM (active),–
O=C(Cc1ccccc1)NC(=S)Nc1cc(C(F)(F)F)ccc1Cl,0.708 µM (active),–
CC(C)(C)C(=O)[C@H]([C@@H](c1ccccc1)N1CCOCC1)N1CCOCC1,–,27.5% [at 11.4 µM] (inactive)
COc1cccc(-c2ccc3ncnc(N4CCNCC4)c3c2)c1,3.16 µM (active),–
O=C(N/N=C/c1ccc(O)cc1)c1ccc(COc2cc(Cl)ccc2Cl)o1,4.47 µM (active),–
O=C(CSc1nnc(SCc2cccc3ccccc23)s1)c1ccc2c(c1)OCO2,2.51 µM (active),–

Structure (SMILES),AC50,"activity, negative = inhibition"
CCNc1ncc2nc(-c3ccc(Cl)cc3)c(=O)n(C)c2n1,–,-25.3% (inactive)
COc1ccccc1-c1nc(NC2CC2)c2ccccc2n1,–,-15.4% (inactive)
Cc1cccc(CNc2ccnc(-c3ccccc3Cl)n2)c1,1.26 µM (active),–
C#CCCCO/N=C1/C[C@@H](O)[C@@H](O)[C@@H]2[C@@H]3C(=O)N(CCC(=O)OCC)C(=O)[C@H]3CC[C@H]12,–,2.13% [at 11.4 µM] (inactive)
S=c1nc[nH]c2c1ncn2Cc1ccco1,–,-0.307% [at 11.4 µM] (inactive)
CS(=O)(=O)Nc1cccc(-c2ccc3ncnc(NCCN4CCOCC4)c3c2)c1,–,-39.7% (inactive)
O=C(CSc1nc2ccc([N+](=O)[O-])cc2s1)c1ccc2ccccc2c1,–,-43.1% [at 11.4 µM] (inactive)
COCCSc1nnc(NC(=O)C(C)(C)C)s1,–,-29.9% (inactive)
Cn1nnnc1SCc1ccccc1[N+](=O)[O-],25.1 µM (active),–
COc1ccc(Oc2ncc3nc(-c4cc(F)cc(F)c4)c(=O)n(C)c3n2)cc1,–,0.472% (inactive)
CCOC(=O)c1cccc2c1-c1ccccc1/C2=N/O,7.94 µM (active),–
COC(=O)[C@@]1(Cc2ccccc2)[C@H]2c3cc(C(=O)N(C)C)n(Cc4ccsc4Br)c3C[C@H]2CN1C(=O)c1ccccc1,2 µM (active),–
COc1ccc(-c2nc3cnc(N4CCN(C)CC4)nc3n(Cc3ccc(F)cc3)c2=O)cc1,–,10.3% (inactive)
O=c1onc(-c2cccs2)n1Cc1ccccc1,1 µM (active),–
N#Cc1ccc(-c2ccccc2)nc1SCC(=O)c1cccc(Cl)c1,2.24 µM (active),–
CCCCCC1=C2CNC(Cc3ccccc3)(C(=O)OC)C=C2C(C)C1=O (stereo not drawn),6.31 µM (active),–
O=C(c1ccco1)N1CCC2(CC1)CCN(c1cccc(-c3ccccc3)c1)CC2,10 µM (active),–
CN(C)CCCN=c1c2ccccc2n(C)c2[nH]c(=O)n(C)c(=O)c12,–,31% [at 11.4 µM] (inactive)
COc1ccccc1CNc1nc(-c2ccc(N(C)C)cc2)nc2ccccc12,10 µM (active),–
COc1ncc2nc(-c3cccs3)c(=O)n(-c3ccccc3)c2n1,–,-18.4% (inactive)

Structure (SMILES),AC50,"activity, negative = inhibition"
CCOC(=O)C1=C(CN2c3ccccc3CC2C)NC(=O)NC1c1ccccc1 (stereo not drawn),7.08 µM (active),–
O=C(CSCC(=O)OCn1nnc2ccccc2c1=O)Nc1ccc(Cl)cc1,11.2 µM (active),–
Cn1c(=O)[nH]c2ncn(C)c2c1=O,–,-8.51% (inactive)
COCOc1ccc(Br)cc1C(=O)[C@H]1O[C@H]1c1cccc(OC)c1,0.0631 µM (active),–
O=C1[C@H]2O[C@@H]2[C@@H](O)[C@H]2[C@H]1CCn1c(=O)n(Cc3cc4c(cc3Cl)OCO4)c(=O)n12,–,14.6% [at 11.4 µM] (inactive)
COc1ccc2[nH]cc(CCNc3cc(-c4ccccc4OC)ncn3)c2c1,3.16 µM (active),–
COc1ccc2nc(N)sc2c1,31.6 µM (active),–
COc1ccc(Oc2nccc(-c3ccc(F)cc3)c2C#N)cc1,–,-12.6% (inactive)
O=C(CSc1nc2ccccc2s1)N1c2ccccc2Sc2ccc(C(F)(F)F)cc21,4.47 µM (active),–
COc1cccc(-c2nc(NCc3cccnc3)c3ccccc3n2)c1,25.1 µM (active),–
COCC(=O)N1CCC2(CC1)CCN(c1ccccn1)CC2,–,-28.4% (inactive)
O=C(O)C1(Nc2ccc(Cl)cc2)CCCC1,–,25.8% [at 11.4 µM] (inactive)
O=C(Oc1ccccc1)N1CCC[C@@]2(CCN(c3ccncc3)C2)C1,5.01 µM (active),–
O=c1cc(N2CCOCC2)oc2c(-c3ccccc3)cccc12,–,-23.1% (inactive)
Cc1ccc(S(=O)(=O)N2CCN(C(=O)c3ccccc3)C2C(C)C)cc1 (stereo not drawn),7.08 µM (active),–
CC(C)(C)c1nc(SCC(=O)Nc2ccc3c(c2)OCCO3)c2ccccc2n1,1.78 µM (active),–
O=C1CCCN1c1ccc(S(=O)(=O)Oc2cccc(Cl)c2)cc1[N+](=O)[O-],0.501 µM (active),–
COC(=O)C/C=C\[C@@H](C)[C@@H](/C=N\O[C@@H]1O[C@H](COC(C)=O)[C@H](OC(C)=O)[C@H](OC(C)=O)[C@H]1OC(C)=O)OC,–,-12.5% [at 11.4 µM] (inactive)
